Measurements published in PubChem BioAssay AID1456 (Vanderbilt High Throughput Screening Facility, 2008).
The whole screen tested about 190,000 compounds, of which about 4,100 (2.2%) were called active. The sample holds actives, similar compounds and a random draw of the others, so the mix is not that of the screen. Unmarked numbers belong to inactive results.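 Rule for the calls: active = thallium flux slope and its plate-corrected score both differing from the plate sample mean at a set confidence after two filtering rounds, in either direction; inactive = the rest.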

molecular target: Solute carrier family 12 member 5 (Homo sapiens) (UniProt Q9H2X9); experiment: KCC2 cotransporter modulators, thallium flux, primary screen, cell-based, HEK293 KCC2, FluoZin-2 fluorescence, MLSMR (AID 1456); details: KCC2 cells, thallium flux FluoZin-2 fluorescence; at 10 µM;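 for B-score of Tl+ flux slope (higher = more flux/activation; lower = inhibition): slope of fluorescence scaled to starting intensity during 10 to 20 s after thallium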
Sequence (Q9H2X9 whole entry, looked up): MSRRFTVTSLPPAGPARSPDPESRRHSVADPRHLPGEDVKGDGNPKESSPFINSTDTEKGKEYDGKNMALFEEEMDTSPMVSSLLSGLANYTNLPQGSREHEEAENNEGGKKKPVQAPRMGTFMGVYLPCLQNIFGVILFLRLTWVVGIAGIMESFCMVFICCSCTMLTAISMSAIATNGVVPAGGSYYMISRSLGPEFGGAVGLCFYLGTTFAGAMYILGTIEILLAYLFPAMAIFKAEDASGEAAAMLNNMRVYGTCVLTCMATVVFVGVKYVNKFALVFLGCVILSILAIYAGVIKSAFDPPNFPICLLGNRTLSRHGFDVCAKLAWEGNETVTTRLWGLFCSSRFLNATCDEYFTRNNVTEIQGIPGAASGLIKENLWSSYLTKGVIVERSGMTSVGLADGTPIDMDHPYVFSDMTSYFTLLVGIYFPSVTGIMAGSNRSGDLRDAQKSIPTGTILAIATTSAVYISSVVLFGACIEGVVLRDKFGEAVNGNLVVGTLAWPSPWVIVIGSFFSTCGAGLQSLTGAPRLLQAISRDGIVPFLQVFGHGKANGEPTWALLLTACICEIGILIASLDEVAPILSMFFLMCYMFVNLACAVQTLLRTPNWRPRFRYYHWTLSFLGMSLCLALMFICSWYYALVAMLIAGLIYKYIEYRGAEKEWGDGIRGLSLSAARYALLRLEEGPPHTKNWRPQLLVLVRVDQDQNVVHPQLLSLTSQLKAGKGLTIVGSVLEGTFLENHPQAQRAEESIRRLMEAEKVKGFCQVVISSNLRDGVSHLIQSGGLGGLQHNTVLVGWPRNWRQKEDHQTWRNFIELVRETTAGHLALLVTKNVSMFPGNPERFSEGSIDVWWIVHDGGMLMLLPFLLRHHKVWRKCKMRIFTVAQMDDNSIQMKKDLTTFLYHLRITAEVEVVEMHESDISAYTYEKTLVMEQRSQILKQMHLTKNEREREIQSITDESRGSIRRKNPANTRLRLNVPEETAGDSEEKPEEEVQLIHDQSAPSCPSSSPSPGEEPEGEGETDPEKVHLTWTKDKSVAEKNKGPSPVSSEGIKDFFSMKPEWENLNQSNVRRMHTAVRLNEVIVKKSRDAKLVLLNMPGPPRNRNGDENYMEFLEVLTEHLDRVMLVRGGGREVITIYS

| SMILES | B-score of Tl+ flux slope (higher = more flux/activation; lower = inhibition) |
| --- | --- |
| O=C(/C=C/c1c(Cl)cccc1Cl)NCc1ccccc1 | 0.452 |
| COc1ccc(N2C(=O)CC(Nc3ccc(F)cc3)C2=O)c([N+](=O)[O-])c1 (centres undefined) | -1.31 |
| O=C(Nc1nnc(-c2ccc(Cl)cc2)o1)c1ccccc1Br | 35.2 (active) |
| COCCNC(=S)N1CCN(C)CC1 | 1.24 |
| COc1ccc2cc(CCl)c(Cl)nc2c1 | 0.0416 |
| Cc1cc(Nc2ccc(N3CCOCC3)cc2)c2cccc(C)c2n1 | -2.79 |
| CN(C)S(=O)(=O)c1cccc(NC(=O)COC(=O)c2cc(=O)[nH]c(=O)[nH]2)c1 | -0.0283 |
| C/C=C(\C)C(=O)N1CC2(CC(c3cccc(NC(=O)CCCCC)c3)=NO2)C[C@@H]1C(N)=O (some centres undefined) | -0.00449 |
| COc1cccc2sc(NNC(=O)c3nc4ccccc4s3)nc12 | 92.4 (active) |
| CCCCn1c(SCC(=O)NCC2CCCO2)nc2ccc(N3CCOCC3)cc2c1=O (centres undefined) | 7.18 (active) |
| CC(C)(C)OC(=O)NCCCCCC(=O)N/N=C/c1coc2ccccc2c1=O | -2.19 |
| CC(C)C[C@H](CO)Nc1nc(N(C)c2cccc(Cl)c2)c2ncn(C(C)C)c2n1 | -0.662 |
| O=C(NCc1ccco1)c1nc(-c2ccccc2)n(-c2ccccc2)n1 | -2.03 |
| O=C(NCc1cccnc1)c1nc(-c2cccs2)no1 | 0.407 |
| CSc1sc(C(=O)NC(=O)NCc2cccnc2)c(C)c1-c1ccon1 | -1.42 |
| CCOC(=O)CC1C(=O)NCCN1c1nc2c(C)cccn2c(=O)c1/C=C1\SC(=S)N(C(C)CC)C1=O (centres undefined) | inactive |
| C/C(Cc1ccccc1)=N\NC(=O)CNC(=O)c1ccccc1Cl | -0.103 |
| COCCNc1nc(-c2ccccc2)nc2c1oc1ccccc12 | 0.0873 |
| Cc1ccc(/C=N\n2c(-c3ccccc3)n[nH]c2=S)s1 | 5.99 (active) |
| COCCCNC(=O)CSc1nc2ccc(N3CCOCC3)cc2c(=O)n1CCc1ccccc1 | 2.34 |
| Cc1ccc(NC(=O)/C(=C/c2ccc([N+](=O)[O-])cc2)NC(=O)c2ccccc2)cc1 | -1.36 |
| Cc1cc2c(=O)n(C)c(SCC(=O)c3cc4ccccc4o3)nc2s1 | 0.288 |
| CCC(O)CNc1nc(-n2nc(C)cc2C)nc2sc3c(c12)CC(C)(C)OC3 (centres undefined) | -1.67 |
| O=S(=O)(Nc1ccc(OC(F)(F)F)cc1)c1cccc2nonc12 | -0.299 |
| COc1ccc(C(=O)/C=C/c2ccc(OC3CSC3)cc2)cc1 | 0.0132 |
| O=C(CCl)Nc1cccc(CP(=O)(c2ccccc2)c2ccccc2)c1 | -0.0445 |
| COC(=O)[C@H](CC(C)C)NC(=O)N1CCCCC1C (some centres undefined) | -0.124 |
| N/C(=N\OC(=O)Nc1ccccc1)c1ccno1 | 0.175 |
| CCn1c(SCC(=O)c2ccc3ccccc3c2)nnc1-c1cccs1 | -5.11 (active) |
